Screening results from PubChem BioAssay.
An excerpt weighted towards active compounds, which were near 11% of everything screened.
NPR1 antag: antagonists of human natriuretic peptide receptor Npr1. P16066. HEK293 hNpr1 GloSensor cGMP, ANP-stimulated luminescence. Potency, µM (series often up to 46.3 µM), inactives show at the top dose activity change, negative = inhibition, actives largely listed as inhibitors. hit rate 1.6% among 76,000. AID 1347048; calls by dose curve; further: nearly all actives have a fitted effect of over 60% in size
Target sequence (P16066 whole entry, looked up): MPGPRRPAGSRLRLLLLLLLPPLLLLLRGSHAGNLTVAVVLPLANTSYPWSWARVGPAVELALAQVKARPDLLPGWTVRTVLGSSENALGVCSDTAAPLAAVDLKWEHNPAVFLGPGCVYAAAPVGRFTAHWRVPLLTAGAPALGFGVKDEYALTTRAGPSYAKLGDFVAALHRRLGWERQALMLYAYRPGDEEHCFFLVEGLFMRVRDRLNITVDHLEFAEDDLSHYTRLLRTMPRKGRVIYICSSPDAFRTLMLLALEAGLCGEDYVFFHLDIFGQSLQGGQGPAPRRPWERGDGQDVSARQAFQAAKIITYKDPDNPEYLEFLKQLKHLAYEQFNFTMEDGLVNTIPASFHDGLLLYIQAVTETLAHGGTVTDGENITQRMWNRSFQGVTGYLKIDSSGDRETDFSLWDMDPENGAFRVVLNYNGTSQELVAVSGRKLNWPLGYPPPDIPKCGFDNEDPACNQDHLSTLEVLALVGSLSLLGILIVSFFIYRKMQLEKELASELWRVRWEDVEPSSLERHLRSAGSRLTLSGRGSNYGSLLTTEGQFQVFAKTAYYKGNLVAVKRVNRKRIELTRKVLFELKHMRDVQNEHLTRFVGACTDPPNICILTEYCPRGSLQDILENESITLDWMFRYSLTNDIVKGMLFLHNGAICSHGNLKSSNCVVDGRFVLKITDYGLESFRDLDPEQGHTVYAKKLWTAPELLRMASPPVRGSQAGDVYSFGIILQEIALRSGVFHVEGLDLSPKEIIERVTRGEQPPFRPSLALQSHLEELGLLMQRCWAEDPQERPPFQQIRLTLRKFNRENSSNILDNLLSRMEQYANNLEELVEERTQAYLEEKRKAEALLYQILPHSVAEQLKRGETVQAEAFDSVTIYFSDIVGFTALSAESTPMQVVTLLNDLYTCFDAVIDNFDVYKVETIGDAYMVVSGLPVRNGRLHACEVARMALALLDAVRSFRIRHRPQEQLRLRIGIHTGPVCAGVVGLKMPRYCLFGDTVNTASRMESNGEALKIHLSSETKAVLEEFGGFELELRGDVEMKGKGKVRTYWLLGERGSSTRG
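HEK293 cells stably expressing human Npr1 and cGMP GloSensor pGS-40F, loaded 2 h with 2% GloSensor reagent, given compound 30 min at room temperature. Luminescence read before and 20 min after 0.1 nM hNppA.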
NIH3T3 tox: NIH 3T3 cell cytotoxicity. NIH 3T3 viability, CellTiter-Glo ATP luminescence, 48-72 h. Potency, µM (titrated, usually from 96.7 µM), for inactives: top-dose activity change, negative = cytotoxicity, usual class: inhibitors. hit rate 4.3% among 94,000. AID 1345082; further: nearly all actives have a fitted effect of over 55% in size
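Viability of NIH 3T3 cells after 48 or 72 hr compound treatment at 37 °C was assessed by CellTiter-Glo, with luminescence imaged following a 10 min room-temperature step.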
Luciferase inh: inhibitors of firefly (Photinus pyralis) luciferase | P08659 | purified P. pyralis luciferase, luminescence, biochemical | Potency, µM (titrated, usually from 115 µM), most hits filed as inhibitors | hit rate 2.5% among 76,000 | AID 1347043; further: nearly all actives have a fitted effect of over 65% in size
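Biochemical qHTS: compound (6-point titration) added to 10uM D-luciferin plus 10uM ATP in Tris acetate pH 7.5 buffer with Mg, Tween-20 and BSA, then purified enzyme at 10nM; light output imaged.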
HEK293 tox: cytotoxic compounds in HEK 293 cells | HEK 293 viability, ATP luminescence (CellTiter-Glo), 48-72 h | AID 1345083 | Potency, µM (top dose mostly 115 µM), for inactives: top-dose activity change, negative = cytotoxicity, hits mostly inhibitors | hit rate 6.6% among 94,000; further: nearly all actives have a fitted effect of over 60% in size
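ATP-coupled CellTiter-Glo luminescence served as viability read-out, recorded 10 min after reagent addition at room temperature. HEK 293 cells, 250 cells/well, had been incubated with pintool-transferred compound for 48 or 72 hr at 37 degree Celsius.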
* hit, by the source's call; i = inactive; ? = inconclusive; . = no result given; [ ] = dose if it differs, or a comment. Unless noted, the call rests on the fitted dose curve; in most records, active means well fitted curve in the direction sought with a large enough effect; inconclusive means small, poorly fitted or top-dose-only effect, or another doubt; inactive means no such curve, though single readings can be large; an effect the other way counts as inactive or inconclusive. On the % scale 0 is the no-effect control and ±100 the full control effect; potency means the concentration at half of the fitted maximal effect.

SMILES	NPR1 antag	NIH3T3 tox	Luciferase inh	HEK293 tox
Cc1ccc(CNC[C@H]2O[C@H](Cc3cc(-c4ccc(F)cc4)on3)CC[C@@H]2O)cc1	-23%[70.6 µM]	32µM*	i	40µM*
C#CCNC(=O)C1CCN(C(=O)c2ccc(-c3ccccc3OC)cc2)CC1	.	-32%	.	?
COCCN1C[C@H]2CN(Cc3cccc(OC)c3)CCN2C1=O	-2%[70.6 µM]	i	i	i
O=C(c1nccc2ccccc12)N1CCc2c(nc(-c3ccccc3)[nH]c2=O)C1	-4%	?	i	25µM*
OC[C@@H]1CN(C2CCCC2)C[C@H]1c1nc(-c2cccnc2)no1	-2%	0%	32µM*	-6%
Fc1ccc(CN2Cc3[nH]cnc3C[C@H]2c2nc(-c3ccc(Cl)cc3)no2)cc1	-20%[70.6 µM]	50µM*	i	63µM*
Cc1ccc(NC(=O)COc2ccc(-c3nnc4n3CCCC4)cc2)cc1F	-7%	?	i	-7%
Cn1ncc2c(C(=O)NCc3ccc(C(F)(F)F)cc3)cc(-c3ccccc3F)nc21	.	?	.	32µM*
CCOC(=O)C1CCCN(C(=O)CC(c2cccc([N+](=O)[O-])c2)c2c[nH]c3c(CC)cccc23)C1 (centres undefined)	-15%	?	i	?
CCn1ccc(C(=O)N2CC(Oc3ccc(-c4nc(-c5ccccc5)no4)cc3)C2)n1	-17%	40µM*	?	?
Cc1nccn1-c1ccc(NC(=O)C2CCCN(c3ncccc3C#N)C2)cc1 (centres undefined)	-20%	?	i	40µM*
CCC(=O)N1CCCN(Cc2ccc3c(c2)OCO3)c2ccccc21	-2%	?	i	45µM*
CC1=C[C@@H](CC#N)[C@H](C(C)C)C[C@H]1CC(=O)N1CCC(C)CC1	-14%[70.6 µM]	?	i	71µM*
NCc1ccc(-c2cccc(O)c2)cc1	.	89µM*	.	89µM*
O=C(NC1CC1)C1CCCN1c1nccc(Nc2ccccc2F)n1 (centres undefined)	.	-26%	.	-25%
N#Cc1cccc(NC(=O)c2cccc(CN3CCN(CCO)CC3)c2)c1	-18%	-7%	i	?
COC(=O)CNC(=O)C1CCCN1C(=O)c1cccc(-c2cccc(OC)c2)c1 (centres undefined)	.	?	.	45µM*
COc1ccc(NC(=O)c2ccc(-c3ncc4cnc(C5=CCOCC5)cn34)cc2)cn1	-16%[70.6 µM]	32µM*	i	?
O=C(NC1CC1)c1nc(-c2cccc(C(F)(F)F)c2)c2cnccn12	-5%	-24%	i	79µM*
Cc1nc(-c2ccc(F)cc2)n(Cc2ccc(F)c(F)c2)c(=O)c1CCO	-23%	?	i	?
COc1ccccc1NC(=O)Cn1ccn2nc(-c3ccc(F)cc3)c(CO)c2c1=O	1%	4%	i	-15%
Cc1ccc(C(=O)N2CCN(C(=O)c3nnn4c3COC(c3ccccc3)C4)CC2)s1 (centres undefined)	-22%	-20%	i	?
O=C(NCc1ccc2c(c1)OCO2)C1CCN(c2nccc(Nc3ccccc3Cl)n2)CC1	.	35µM*	.	28µM*
O=C1NC(=NC2CCCC2)C2(CCN(CC3CC3)CC2)N1c1cc(F)cc(F)c1	.	32µM*	.	2%
Cc1nc(-c2ccccc2)n(CC(=O)Nc2cccc(Cl)c2)c(=O)c1CCO	?	?	i	25µM*
SMILES	NPR1 antag	NIH3T3 tox	Luciferase inh	HEK293 tox
COc1ccc(-c2nc(C3CC3)nc3c2CN(C(=O)c2ccccn2)CC3)cc1	.	-30%	.	3%
CCn1ncc(N2CCC(NC(=O)c3cccc(N(C)C)c3)CC2)cc1=O	-3%	-22%	?	-1%
CCCC1CN(Cc2cccs2)C(=O)c2cccnc2O1 (centres undefined)	.	-24%	.	?
CNC(=O)c1nc2cccnc2n(Cc2ccccc2)c1=O	.	-29%[138 µM]	.	-12%[172 µM]
COCc1ccc2c(c1)c(OC(C)(C)C(=O)NCC[S+](C)(=O)[O-])nn2Cc1ccccc1	-1%	35µM*	i	-26%
COc1ccccc1CC(=O)N1CCN(c2cc(-c3ccccc3)[nH]n2)CC1	-14%	?	i	22µM*
CN(Cc1cccc(C(F)(F)F)c1)Cc1ccccc1OCC(=O)O	2%	-14%	i	-2%
CCc1ccccc1OCCN(C)Cc1ncc[nH]1	2%	-17%	i	-16%
COc1cccc(-c2ccc(C(=O)NCCNC(=O)c3ccc(C(F)(F)F)cc3)cc2)c1	.	3%	.	?
COc1ccc(-c2onc(C)c2C(=O)NC2CCCc3ccccc32)cc1 (centres undefined)	-5%	?	28µM*	?
CC(C)c1ccc(OCc2nnc(C(=O)N3CCC[C@@H]3C)n2-c2cccnc2)cc1	-2%[70.6 µM]	14µM*	i	?
CCOc1ccc(NC(=O)[C@@H]2C[C@@H](O)CN2C2CCN(C(=O)c3cccc(OC)c3)CC2)cc1	-6%	-16%	i	-17%
COC(=O)N1CCN(c2nccc(Nc3ccccc3F)n2)CC1	.	?	.	89µM*
N#Cc1cccc(-c2c(C(=O)NCCc3ccc(Cl)cc3)nc3sccn23)c1	.	-25%	.	-26%
NC(CN1CCCC1)C1CCCCC1 (centres undefined)	.	3%[174 µM]	.	3%[230 µM]
N[C@H]1CO[C@H]2[C@@H]1OC[C@@H]2n1cc(-c2ccccn2)nn1	-4%[70.6 µM]	?	i	126µM*
O=C(CN1C(=O)C2(CCCCC2)C1c1ccccc1)NC1CCCC1 (centres undefined)	.	-5%	.	2%
CC1(COc2ccccc2)COc2ccc(C(=O)Nc3ccccc3)cc2N1 (centres undefined)	-6%[70.6 µM]	?	i	71µM*
CCOc1cccc(CN2CCCC(COc3ccccc3C(=O)NC(C)C)C2)c1 (centres undefined)	1%	?	i	45µM*
Cc1ccsc1C(=O)N1CCC2(CC1)OC(=NCCc1ccccc1)NC2=O	.	-25%	.	-20%
CCCNC(=O)c1cc2c(=O)[nH]c(-c3ccccc3)cn2n1	-25%	-27%	i	?
